The values that follow come from PubChem BioAssay (EPA / NIEHS).

The structures appear in SMILES notation. Inconclusive results are not listed. Active and inactive are the calls of the source. The calls were made as follows: active = hit-call score of the fitted dose curve at least 0.9, where 1 is the maximum; inconclusive = response in the unintended direction; inactive = score below 0.9.

One test is described as follows: ACEA_AR_agonist_AUC_viability: ACEA Biosciences xCELLigence Real-Time Cell Analysis on Androgen Receptor Agonism for Viability (AID 2283775).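 As to AC50: viability read 80 hours after compound addition.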 An outline of the steps:
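Real-time impedance tracking of 22Rv1 growth, readings every 5 min for 5 h then hourly; area-under-curve viability endpoint at 80 hours, relative to DMSO. Compounds at eight concentrations, 1:4 steps, top 100 uM, n = 2.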
With `NC(=O)Cn1c(=O)cc(CCN2CCN(c3nccc4sccc34)CC2)c2ccc(F)cc21`, the compound was classed as inactive.
Same read-out and setting: in the case of `Cc1nc(C)nc(N2C[C@@H](C)N(c3ccnc([C@@H](C)O)n3)[C@@H](C)C2)n1` it was “inactive”; in that of `CC(C)c1ccc(C(=O)N=C(N)N)cc1S(C)(=O)=O`, “inactive”.
Take `CCCCCC(=O)O`: the compound was classed as inactive.
On to `Cc1cccc([N+](=O)[O-])c1C`, for which the compound was classed as inactive.
Consider `CCCCCCCCCCCCCCCCCC(=O)O`, for which the compound was called inactive.
As for `CCc1c(C(=O)NN2CCCCC2)nn(-c2ccc(Cl)cc2Cl)c1-c1ccc(Br)cc1`, the AC50 is 12.7 µM (active).
Same read-out and setting: in the case of `O=C(O)Cc1ccccc1Nc1c(Cl)cccc1Cl` it was 42.1 µM (active).
In the case of `Cc1ccc(C)c(C)c1`, the result was inactive.
Take `NCCO`: the result was inactive.
Turning to `CC1(C)NC(=O)NC1=O`, the result was inactive.
The same measure, in the same setting: in the case of `CCCCCCCCCCC` it was “inactive”; in that of `c1cc(-c2ccncc2)ccn1`, “inactive”; in that of `NCC1(Cc2noc(=O)[nH]2)CCCCC1`, “inactive”.
Take `O=C(O)CCCCC(=O)O`: the AC50 was 9.92 µM (active).
In the case of `CC(=O)Oc1ccccc1C(=O)O`, the compound was called inactive.
Still for that read-out and setting: in the case of `CC(=O)C(C)=CC1C(C)=CCCC1(C)C` (stereo not drawn) it was “inactive”; in that of `CCCCCCCCCCCC(=O)OC`, “inactive”; in that of `Nc1ccc2c(c1)C(=O)c1ccccc1C2=O`, “inactive”.
Turning to `CCCCCCCC=O`, the outcome was inactive.
Turning to `Cc1ccc2ncccc2c1`, the outcome was inactive.
`COCCOC[C@H](CC1(C(=O)NC2CCC(C(=O)O)CC2)CCCC1)C(=O)Oc1ccc2c(c1)CCC2` (stereo partly drawn): the call was inactive.
In the case of `O=C(OCCCCCOC(=O)c1ccccc1)c1ccccc1`, the AC50 is 90.1 µM (active).
Regarding `CCCCCCCCCCCCCO`, the outcome was inactive.
For `C[Si]1(C)O[Si](C)(C)O[Si](C)(C)O[Si](C)(C)O1`, the compound was classed as inactive.
Turning to `NS(=O)(=O)c1cc2c(cc1Cl)NCNS2(=O)=O`, the compound was classed as inactive.

Another test can be described thus: ACEA_AR_antagonist_AUC_viability: ACEA Biosciences xCELLigence Real-Time Cell Analysis on Androgen Receptor Antagonism for Viability (AID 2283776).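 Also: hits lower the growth signal relative to DMSO meaning cytotoxicity.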 An outline of the steps:
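22Rv1 human prostate cancer cells were seeded on electrode plates, monitored overnight, then exposed to eight 1:4 dilutions from 100 uM final. Impedance-based growth kinetics at 80 h gave an AUC viability endpoint normalized to DMSO.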
As to `NC(=O)Cn1c(=O)cc(CCN2CCN(c3nccc4sccc34)CC2)c2ccc(F)cc21`, the AC50 is 12.1 µM (active).
`Cc1nc(C)nc(N2C[C@@H](C)N(c3ccnc([C@@H](C)O)n3)[C@@H](C)C2)n1`: the compound was classed as inactive.
Turning to `CC(C)c1ccc(C(=O)N=C(N)N)cc1S(C)(=O)=O`, the compound was classed as inactive.
The same measure, in the same setting: in the case of `CCCCCC(=O)O` it was “inactive”; in that of `Cc1cccc([N+](=O)[O-])c1C`, “inactive”.
Consider `CCCCCCCCCCCCCCCCCC(=O)O`, for which the half-maximal activity concentration (AC50) is 25 µM (active).
On to `CCc1c(C(=O)NN2CCCCC2)nn(-c2ccc(Cl)cc2Cl)c1-c1ccc(Br)cc1`, for which the AC50 is 10.8 µM (active).
For the compound `O=C(O)Cc1ccccc1Nc1c(Cl)cccc1Cl`, the half-maximal activity concentration (AC50) is 50 µM (active).
Consider `Cc1cc(NC(=O)C(=O)O)cc(C)c1Oc1ccc(O)c2c1CCC2`, for which the outcome was inactive.
Consider `Cc1ccc(C)c(C)c1`, for which the outcome was inactive.
With `NCCO`, the result was inactive.
On to `CC1(C)NC(=O)NC1=O`, for which the call was inactive.
As for `Cc1c(C(=O)O)c(O)cc2c1C(=O)c1c(O)c([C@@H]3O[C@H](CO)[C@@H](O)[C@H](O)[C@H]3O)c(O)c(O)c1C2=O`, the call was inactive.
For `c1cc(-c2ccncc2)ccn1`, the compound was classed as inactive.
For `NCC1(Cc2noc(=O)[nH]2)CCCCC1`, the compound was classed as inactive.
As to `O=C(O)CCCCC(=O)O`, the AC50 is 3.82 µM (active).
As to `CC(=O)Oc1ccccc1C(=O)O`, the call was inactive.
As for `CC(=O)C(C)=CC1C(C)=CCCC1(C)C` (stereo not drawn), the AC50 was 9.92 µM (active).
Regarding `CCCCCCCCCCCC(=O)OC`, the result was inactive.
As for `Nc1ccc2c(c1)C(=O)c1ccccc1C2=O`, the AC50 was 14.1 µM (active).
With `CCCCCCCC=O`, the call was inactive.
`Cc1ccc2ncccc2c1`: the compound was classed as inactive.
For the compound `COCCOC[C@H](CC1(C(=O)NC2CCC(C(=O)O)CC2)CCCC1)C(=O)Oc1ccc2c(c1)CCC2` (stereo partly drawn), the AC50 was 16.5 µM (active).
On the same count and under the same terms, for `O=C(OCCCCCOC(=O)c1ccccc1)c1ccccc1` the value was 77.9 µM (active).
`CCCCCCCCCCCCCO`: the call was inactive.
Turning to `C[Si]1(C)O[Si](C)(C)O[Si](C)(C)O[Si](C)(C)O1`, the outcome was inactive.
For the compound `NS(=O)(=O)c1cc2c(cc1Cl)NCNS2(=O)=O`, the result was inactive.

The term AC50 denotes the concentration giving half of the maximal activity seen.
